Screening results: PubChem BioAssay, Broad Institute
An excerpt weighted towards active compounds, which were near 2.9% of everything screened.
PfHsp90 yeast 2 – growth inhibition of PfHsp90-expressing yeast, primary screen, antimalarial PfHsp90 inhibitor project, S. cerevisiae, BacTiter-Glo luminescence, single point, set 2; BacTiter-Glo ATP, 48 h; yeast lacking PDR1 and PDR3 efflux regulators; inhibition, % at 9.4 µM; 0.32% of 310,000 active; AID 504621, 2011;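 active = every replicate shows inhibition above about 80%, whatever the replicate mean, limit read from the data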;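 also: 0% = DMSO neutral controls and 100% = 20 µM radicicol positive controls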
MITF TRPM1 HTS – activators of MITF-driven TRPM1 promoter reporter, primary screen, cell-based, SK-MEL-5, luciferase, single point; SK-MEL-5 TRPM1-promoter luciferase, 24 h; % of positive control, neutral wells = 0; activation, % at 12.5 µM; 0.75% of 300,000 active; AID 588334, 2011;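 active = mean activation of at least 80% with every replicate also reaching 80%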;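 also: 0% = neutral control wells and 100% = parthenolide positive control wells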
NSD2 inh – NSD2 histone methyltransferase inhibitors, primary screen, biochemical, AlphaScreen, single concentration, set 2 | inhibition, % at 12.5 µM | Histone-lysine N-methyltransferase NSD2 (Homo sapiens), O96028 | 0.54% of 310,000 active | NSD2 peptide methylation, 120 min; in the data active = inhibition above about 50%
Target sequence (O96028 whole entry, looked up): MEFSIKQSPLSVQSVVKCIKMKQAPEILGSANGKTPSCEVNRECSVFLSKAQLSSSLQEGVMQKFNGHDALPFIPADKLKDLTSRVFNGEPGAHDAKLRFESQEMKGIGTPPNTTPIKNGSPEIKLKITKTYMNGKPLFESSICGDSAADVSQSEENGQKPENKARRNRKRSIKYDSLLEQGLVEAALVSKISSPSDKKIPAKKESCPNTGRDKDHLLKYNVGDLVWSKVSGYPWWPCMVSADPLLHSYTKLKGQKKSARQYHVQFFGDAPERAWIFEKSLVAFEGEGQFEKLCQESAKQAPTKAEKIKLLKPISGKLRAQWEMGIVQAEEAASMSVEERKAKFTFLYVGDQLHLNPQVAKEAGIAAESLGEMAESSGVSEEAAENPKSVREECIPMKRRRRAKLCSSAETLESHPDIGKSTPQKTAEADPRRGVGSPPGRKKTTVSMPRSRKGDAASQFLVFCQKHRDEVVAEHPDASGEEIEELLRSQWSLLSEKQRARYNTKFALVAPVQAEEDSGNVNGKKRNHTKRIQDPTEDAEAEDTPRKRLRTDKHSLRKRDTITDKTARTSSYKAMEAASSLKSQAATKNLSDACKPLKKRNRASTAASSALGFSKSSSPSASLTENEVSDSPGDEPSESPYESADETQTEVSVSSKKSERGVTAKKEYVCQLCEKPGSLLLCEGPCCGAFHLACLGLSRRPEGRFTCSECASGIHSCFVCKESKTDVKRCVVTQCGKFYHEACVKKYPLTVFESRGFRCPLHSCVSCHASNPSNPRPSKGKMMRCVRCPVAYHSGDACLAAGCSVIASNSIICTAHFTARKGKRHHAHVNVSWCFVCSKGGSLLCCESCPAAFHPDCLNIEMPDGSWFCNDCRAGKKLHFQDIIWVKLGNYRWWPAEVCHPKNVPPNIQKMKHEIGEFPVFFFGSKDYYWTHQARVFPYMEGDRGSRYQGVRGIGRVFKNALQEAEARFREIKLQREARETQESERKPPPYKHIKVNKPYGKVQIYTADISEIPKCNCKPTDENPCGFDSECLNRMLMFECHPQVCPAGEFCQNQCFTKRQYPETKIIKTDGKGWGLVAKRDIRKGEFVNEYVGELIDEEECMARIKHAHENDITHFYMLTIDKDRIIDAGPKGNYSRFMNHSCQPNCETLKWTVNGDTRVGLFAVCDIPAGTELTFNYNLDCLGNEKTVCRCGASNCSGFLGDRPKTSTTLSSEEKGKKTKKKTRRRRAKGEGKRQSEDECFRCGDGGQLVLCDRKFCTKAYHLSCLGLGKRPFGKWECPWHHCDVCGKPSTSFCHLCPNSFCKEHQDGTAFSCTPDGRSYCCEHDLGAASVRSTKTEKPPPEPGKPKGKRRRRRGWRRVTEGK
Wnt act – Wnt/beta-catenin pathway activators, primary screen, cell-based, plate reader, single point; 1.2% of 300,000 active; activation, % at 9.35 µM; Wnt/beta-catenin reporter cell assay, activator; AID 743398, 2014; in the data active = activation above about 30%, passing the limit was not always enough;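 also: 0% = neutral control wells and 100% = positive control wells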
N-glyco inh – increase of ERlucT glycosylation luciferase signal, primary screen, N-linked glycosylation inhibitor project, D54 ERlucT cells, luminescence, set 2. D54 ERlucT glycosylation luciferase reporter, 24 h; percent of 100 nM tunicamycin response. reporter increase, % at 12.5 µM. 0.23% of 360,000 active. AID 588692, 2011;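 active = mean luciferase reporter signal, scaled so untreated is 0 and the glycosylation-blocking control 100, at or above a set limit in every replicate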;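 also: luciferase carries N-glycosylation sites so blocking glycosylation raises the light; 0% = median of neutral control wells and 100% = median of 100 nM tunicamycin wells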
MITF TRPM1 inh – inhibitors of MITF-dependent TRPM1 promoter reporter, primary screen, cell-based, SK-MEL-5, single point, luciferase | SK-MEL-5 TRPM1 promoter luciferase, 24 h | inhibition, % at 12.5 µM | 0.83% of 330,000 active;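 active = mean inhibition across replicates of 60% or more, whatever share of single replicates reaches that level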
Starred values were filed as active, the others as inactive; ? = inconclusive; . = no result shown; + = active, no number.

SMILES	PfHsp90 yeast 2	MITF TRPM1 HTS	NSD2 inh	Wnt act	N-glyco inh	MITF TRPM1 inh
CCOC(=O)c1ccc2nc(NC(C)=O)sc2c1	0	42	-2	46*	-6	-38
C=CCn1c(-c2ccc(Cl)cc2)c[nH]c1=S	-2	0	-1	10	1	4
O=C(NCCc1ccccc1)C(=Cc1ccc(C(=O)O)cc1)C(=O)NCCc1ccccc1	-5	-7	-1	-1	3	6
COc1ccc(NC(=O)CSc2nc(C)c3c(c2C#N)CCCC3)cc1	-3	6	-1	2	-2	-4
CC(/C=N/NC(=O)c1nn(C)c(C)c1Br)=C\c1ccccc1	-32	78	-1	-4	-1	-79
CCOC(=O)N1CCN(C(=O)c2cccc(S(=O)(=O)Nc3ccc(F)cc3)c2)CC1	.	-5	1	39*	-1	4
N#C/C(=C\c1cccs1)C(=O)Nc1ccccn1	2	89*	.	74*	1	-87
CCc1nc(SCC(=O)Nc2ccc(Br)cn2)n[nH]1	15	0	-2	1	0	1
O=C(Nc1ccc(Cl)c(S(=O)(=O)N2CCOCC2)c1)c1ccc(OCC2CCCO2)cc1 (stereo not given)	-1	-70	0	.	-10	72*
Fc1ccccc1OCCCCN1CCCCC1	5	+	4	-1	0	.
CCCn1c(N)c(CC)c(=O)[nH]c1=O	11	-10	-2	-1	5	13
CC(/C=N/NC(=O)c1cccc(F)c1)=C\c1ccccc1	-1	44	-1	40*	4	-45
COc1ccc(/C=C2/CCc3ccccc3C2=O)cc1OC	-34	19	3	50*	1	-18
CCOC(=O)c1ccc(OS(=O)(=O)c2ccccc2)c(OC)c1	20	?	-6	54*	-5	-78
CN(C)CCCNc1cc(-c2ccccc2)nc2cc(-c3cccc(F)c3)nn12	14	.	-4	-4	19	63*
CCOC(=O)C1CCCN(C(=O)CCCn2nnnc2CN2CCOCC2)C1 (stereo not given)	27	-1	1	-1	3	1
Cn1cnc([N+](=O)[O-])c1Sc1nc2ccccc2[nH]1	.	.	2	-5	29*	.
